What all share (test): DAPPL (digital affinity profiling via proximity ligation, sequencing); 10 mM Tris-HCl pH 7.5, 50 mM NaCl, 1 mM DTT, 4% glycerol, room temperature, 30 min; GST-TFs on glutathione beads, 16-mer random dsDNA library, 0.1% formaldehyde crosslink after washing; high values mean tight binding
Assay [1] addresses T1, FEV (Homo sapiens, UniProt Q99581 1-238).
T1 sequence: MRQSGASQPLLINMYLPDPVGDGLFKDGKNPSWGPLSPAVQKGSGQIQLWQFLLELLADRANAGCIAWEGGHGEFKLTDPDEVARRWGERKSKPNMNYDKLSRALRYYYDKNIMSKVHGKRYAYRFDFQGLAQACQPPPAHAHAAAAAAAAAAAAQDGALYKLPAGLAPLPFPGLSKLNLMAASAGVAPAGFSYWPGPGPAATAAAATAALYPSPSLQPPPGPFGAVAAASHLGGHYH
Particulars: protein: recombinant; tags: N-terminal GST; dsDNA, one strand shown. The method in brief:
(§1)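 Binding signal is each hexamer's read frequency for a factor divided by its frequency in the tag-only sample. The factors were GST-fused human transcription factors from yeast, captured on glutathione beads, DNA-barcoded and pooled with that sample. Pools were incubated with 200 nmole of a random double-stranded 16-mer DNA library in Tris/NaCl/DTT/glycerol buffer at room temperature for 30 min, then washed, crosslinked with 0.1% formaldehyde, proximity-ligated with BsaI/T4 ligase (1 h, 37 °C), PCR-amplified and sequenced on an Illumina NextSeq500.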

The target in assay [2] is ETV5 (Homo sapiens, UniProt P41161 1-510). Conditions: protein: recombinant; tags: N-terminal GST; dsDNA, one strand shown. The method in brief: as §1
Chain of ETV5 (P41161 whole entry): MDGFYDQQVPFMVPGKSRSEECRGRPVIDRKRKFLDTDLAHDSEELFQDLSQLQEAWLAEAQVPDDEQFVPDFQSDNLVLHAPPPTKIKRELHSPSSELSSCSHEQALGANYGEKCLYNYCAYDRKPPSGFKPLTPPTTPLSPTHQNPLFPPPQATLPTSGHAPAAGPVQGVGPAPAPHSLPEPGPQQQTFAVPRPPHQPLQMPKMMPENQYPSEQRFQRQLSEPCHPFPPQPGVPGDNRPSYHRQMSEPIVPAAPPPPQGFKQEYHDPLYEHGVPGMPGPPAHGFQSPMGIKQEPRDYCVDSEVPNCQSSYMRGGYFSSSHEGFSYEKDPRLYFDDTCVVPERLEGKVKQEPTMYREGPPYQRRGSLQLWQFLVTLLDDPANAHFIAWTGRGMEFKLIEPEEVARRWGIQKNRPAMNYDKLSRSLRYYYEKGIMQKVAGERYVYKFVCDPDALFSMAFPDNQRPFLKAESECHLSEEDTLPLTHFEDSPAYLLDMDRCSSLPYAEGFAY
Assay [3] concerns the target HSF1 (Homo sapiens, UniProt Q00613 1-529). Particulars: protein: recombinant; tags: N-terminal GST; chain copies: 3; dsDNA, one strand shown. A digest of the protocol:
as §1

Assay [4] has as its target T2, SPIC (Homo sapiens, UniProt Q8N5J4 1-248).
T2 sequence: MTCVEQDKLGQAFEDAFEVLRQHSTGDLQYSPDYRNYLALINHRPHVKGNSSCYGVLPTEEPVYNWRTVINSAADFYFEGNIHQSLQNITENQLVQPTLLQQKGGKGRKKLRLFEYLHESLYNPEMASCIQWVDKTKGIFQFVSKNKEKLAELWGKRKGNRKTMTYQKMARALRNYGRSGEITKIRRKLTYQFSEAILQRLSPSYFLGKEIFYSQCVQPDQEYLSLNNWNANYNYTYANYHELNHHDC
Conditions: protein: recombinant; tags: N-terminal GST; dsDNA, one strand shown. A digest of the protocol:
as §1

Assay [5] has as its target ELF4 (Homo sapiens, UniProt Q99607 1-663). Particulars: protein: recombinant; tags: N-terminal GST; dsDNA, one strand shown. The method in brief: as §1
The target of assay [6] is T3, ELK4 (Homo sapiens, UniProt P28324-2 1-405).
T3 sequence: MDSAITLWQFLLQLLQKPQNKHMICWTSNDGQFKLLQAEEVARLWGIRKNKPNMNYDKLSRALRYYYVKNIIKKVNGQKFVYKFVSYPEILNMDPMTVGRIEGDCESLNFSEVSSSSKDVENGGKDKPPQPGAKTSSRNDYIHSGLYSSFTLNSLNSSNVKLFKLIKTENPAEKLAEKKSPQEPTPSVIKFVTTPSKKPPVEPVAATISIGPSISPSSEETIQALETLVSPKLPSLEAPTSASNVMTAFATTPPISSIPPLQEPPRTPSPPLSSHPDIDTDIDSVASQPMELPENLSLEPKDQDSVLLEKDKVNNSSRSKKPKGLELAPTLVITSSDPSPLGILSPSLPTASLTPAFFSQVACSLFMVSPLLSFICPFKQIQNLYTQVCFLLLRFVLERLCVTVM
Conditions: protein: recombinant; tags: N-terminal GST; dsDNA, one strand shown. A digest of the protocol:
as §1

Assay [7] deals with T4, ETV2 (Homo sapiens, UniProt O00321 1-342).
T4 sequence: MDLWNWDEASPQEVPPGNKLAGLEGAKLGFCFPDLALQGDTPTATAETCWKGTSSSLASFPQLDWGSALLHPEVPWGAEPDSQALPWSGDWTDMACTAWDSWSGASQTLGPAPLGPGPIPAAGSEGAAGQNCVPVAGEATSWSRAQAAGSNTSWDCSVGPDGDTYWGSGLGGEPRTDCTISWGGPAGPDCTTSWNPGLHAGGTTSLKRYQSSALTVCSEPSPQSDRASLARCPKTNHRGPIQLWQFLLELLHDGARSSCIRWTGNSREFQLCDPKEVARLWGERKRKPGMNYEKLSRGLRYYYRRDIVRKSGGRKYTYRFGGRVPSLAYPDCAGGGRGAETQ
Particulars: protein: recombinant; tags: N-terminal GST; dsDNA, one strand shown. The method in brief:
as §1

Assay [8] addresses T5, ELF3 (Homo sapiens, UniProt P78545 1-371).
T5 sequence: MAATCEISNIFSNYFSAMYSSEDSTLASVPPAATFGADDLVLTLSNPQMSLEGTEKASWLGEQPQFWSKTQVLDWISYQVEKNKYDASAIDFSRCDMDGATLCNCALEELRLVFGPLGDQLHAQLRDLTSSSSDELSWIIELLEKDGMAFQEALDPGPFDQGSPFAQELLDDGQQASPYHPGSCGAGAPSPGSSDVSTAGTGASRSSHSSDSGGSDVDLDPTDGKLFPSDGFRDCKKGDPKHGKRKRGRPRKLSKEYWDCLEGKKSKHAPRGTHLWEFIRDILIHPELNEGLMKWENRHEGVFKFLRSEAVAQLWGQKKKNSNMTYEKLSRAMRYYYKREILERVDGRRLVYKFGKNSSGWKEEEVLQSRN
Conditions: protein: recombinant; tags: N-terminal GST; dsDNA, one strand shown. A digest of the protocol: as §1

For assay [9], the target named is CRX (Homo sapiens, UniProt O43186 1-299). Conditions: protein: recombinant; tags: N-terminal GST; dsDNA, one strand shown. The method in brief: as §1
Chain of CRX (O43186 whole entry): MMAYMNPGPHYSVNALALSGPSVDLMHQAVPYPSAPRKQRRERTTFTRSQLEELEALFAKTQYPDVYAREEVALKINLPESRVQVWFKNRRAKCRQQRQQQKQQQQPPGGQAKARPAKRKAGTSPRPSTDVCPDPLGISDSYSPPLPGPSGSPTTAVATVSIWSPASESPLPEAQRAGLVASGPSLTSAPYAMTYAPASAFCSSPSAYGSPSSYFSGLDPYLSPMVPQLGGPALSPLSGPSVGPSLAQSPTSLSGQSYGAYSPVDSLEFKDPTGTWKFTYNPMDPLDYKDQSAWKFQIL
The target in assay [10] is ETV1 (Homo sapiens, UniProt P50549 1-477). Conditions: protein: recombinant; tags: N-terminal GST; dsDNA, one strand shown. The method in brief:
as §1

Chain of ELF4 (Q99607 whole entry): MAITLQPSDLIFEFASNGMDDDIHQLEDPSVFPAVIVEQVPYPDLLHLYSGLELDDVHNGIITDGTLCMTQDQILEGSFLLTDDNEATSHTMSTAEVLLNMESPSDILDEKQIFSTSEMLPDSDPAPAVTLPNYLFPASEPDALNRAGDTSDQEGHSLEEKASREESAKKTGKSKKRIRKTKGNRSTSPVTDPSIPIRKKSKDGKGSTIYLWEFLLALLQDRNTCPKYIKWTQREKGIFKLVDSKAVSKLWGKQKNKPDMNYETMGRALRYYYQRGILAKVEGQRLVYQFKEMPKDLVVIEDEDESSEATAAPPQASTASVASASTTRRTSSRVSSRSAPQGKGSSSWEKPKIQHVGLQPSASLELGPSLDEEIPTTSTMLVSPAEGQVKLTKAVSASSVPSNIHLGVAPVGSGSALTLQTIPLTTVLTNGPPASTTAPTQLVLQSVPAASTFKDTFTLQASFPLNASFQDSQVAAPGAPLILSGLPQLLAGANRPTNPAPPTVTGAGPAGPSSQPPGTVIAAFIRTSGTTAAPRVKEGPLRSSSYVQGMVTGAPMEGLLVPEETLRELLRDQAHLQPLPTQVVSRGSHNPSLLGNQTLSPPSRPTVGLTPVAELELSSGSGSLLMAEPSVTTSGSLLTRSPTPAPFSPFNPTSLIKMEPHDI
Chain of HSF1 (Q00613 whole entry): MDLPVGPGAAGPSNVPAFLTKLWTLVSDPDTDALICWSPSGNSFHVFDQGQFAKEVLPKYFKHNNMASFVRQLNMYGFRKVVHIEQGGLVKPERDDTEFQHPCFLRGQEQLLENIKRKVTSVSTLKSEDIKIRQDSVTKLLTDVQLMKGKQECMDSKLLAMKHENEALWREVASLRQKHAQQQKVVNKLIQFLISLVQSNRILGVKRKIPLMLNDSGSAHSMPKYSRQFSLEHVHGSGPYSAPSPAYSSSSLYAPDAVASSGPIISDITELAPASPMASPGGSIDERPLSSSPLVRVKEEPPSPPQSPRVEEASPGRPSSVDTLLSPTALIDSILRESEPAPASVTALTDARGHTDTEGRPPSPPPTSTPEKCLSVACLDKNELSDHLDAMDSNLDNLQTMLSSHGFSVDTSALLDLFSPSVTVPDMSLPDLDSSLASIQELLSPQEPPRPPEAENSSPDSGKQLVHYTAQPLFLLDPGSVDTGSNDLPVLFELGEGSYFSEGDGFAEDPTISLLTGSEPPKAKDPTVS
Chain of ETV1 (P50549 whole entry): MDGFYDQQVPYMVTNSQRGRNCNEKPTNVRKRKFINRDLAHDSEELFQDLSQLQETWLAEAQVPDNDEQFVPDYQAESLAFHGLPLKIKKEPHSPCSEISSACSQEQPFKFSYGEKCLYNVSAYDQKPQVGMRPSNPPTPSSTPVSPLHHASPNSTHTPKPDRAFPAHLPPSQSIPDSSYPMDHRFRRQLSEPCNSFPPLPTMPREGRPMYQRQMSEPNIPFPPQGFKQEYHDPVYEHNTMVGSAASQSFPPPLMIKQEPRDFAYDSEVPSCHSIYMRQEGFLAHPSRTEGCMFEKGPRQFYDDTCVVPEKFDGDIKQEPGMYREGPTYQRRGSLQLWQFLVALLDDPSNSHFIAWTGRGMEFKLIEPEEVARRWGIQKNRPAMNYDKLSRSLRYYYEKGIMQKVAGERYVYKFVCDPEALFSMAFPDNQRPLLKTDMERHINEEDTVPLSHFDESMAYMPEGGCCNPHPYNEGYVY

On to TAATGG, for which the binding signal is 1.25 fold enrichment (6-mer frequency, TF over GST control) in assay [1]; 1.35 fold enrichment (6-mer frequency, TF over GST control) in [2]; 1.46 fold enrichment (6-mer frequency, TF over GST control) in assay [3]; 1.34 fold enrichment (6-mer frequency, TF over GST control) in [4]; 1.3 fold enrichment (6-mer frequency, TF over GST control) in [5]; 1.3 fold enrichment (6-mer frequency, TF over GST control) in assay [6]. Moreover, the binding signal was 1.09 fold enrichment (6-mer frequency, TF over GST control) in assay [7]; 1.31 fold enrichment (6-mer frequency, TF over GST control) in assay [8]; 1.64 fold enrichment (6-mer frequency, TF over GST control) in assay [9]; 1.45 fold enrichment (6-mer frequency, TF over GST control) in assay [10].

Source of the values: publication PMC7862700, “An all-to-all approach to the identification of sequence-specific readers for epigenetic DNA modifications on cytosine”.
